Measurements taken from PubChem BioAssay (Tox21).
Values joined by “and” are separate entries in the source; they are usually repeats but may differ in a detail not shown here. Equal entries are not always repeated. Results filed as inconclusive are left out. Entries that show only a call come without a potency. A structure can be active in one record and inactive in another. Active and inactive are the calls of the source. Unless noted, calls follow the shape of the dose curve; as a rule, active = well fitted curve in the direction sought with a large enough effect in the repeat runs; inconclusive = weak or mixed curves; inactive = no such curve, though single readings can be large; an effect the other way counts as inactive or inconclusive.

Columns and labels:
[1] = qHTS assay to identify small molecule agonists of H2AX - cell viability counter screen (AID 1224847; calls by dose curve; also: top concentration of the series differs between compounds; nearly all actives have a fitted effect of over 30% in size)
Summary of the method: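 Wild-type CHO-K1 cells (10% FBS medium) were plated overnight at 37C, exposed to compounds at 15 concentrations for 3 hr at 37C (0.76% DMSO final), and viability was read as CellTiter-Glo luminescence after 30 min at room temperature.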

[2] = qHTS RealTime-Glo MT Cell Viability Assay in HepG2 cells - 24 hour (AID 1224867); also: nearly all actives have a fitted effect of over 50% in size
Summary of the method: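 Real-time, nonlytic viability: 600 HepG2 cells/well mixed with NanoLuc enzyme plus prosubstrate; 5 h settle, compound (DMSO) added by pintool; luminescence monitored over 40 h at 37 C.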

[3] = qHTS RealTime-Glo MT Cell Viability Assay in HEK293 cells - 32 hour (AID 1224868); also: nearly all actives have a fitted effect of over 50% in size; also: potency is read from the fitted curve at half-maximal effect
Summary of the method: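 Cells + reagent dispensed (600 cells/well, HEK293) → 5 h at 37 C/5% CO2 → 23 nL compound in DMSO pinned → 40 h at 37 C → luminescence read at 0, 8, 16, 24, 32, 40 h.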

[4] = A CellTox Green Cytotoxicity Assay to monitor cytotoxicity in HEK293 cells - 0 hour (AID 1224869); also: nearly all actives have a fitted effect of over 50% in size
Summary of the method: (§1)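 Fluorescence intensity, read at 0, 8, 16, 24, 32 and 40 h of compound treatment, reflected dye binding to DNA of dead HEK293 cells; compounds (23 nL, DMSO) were added 5 h after plating cells with reagent.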

[5] = qHTS RealTime-Glo MT Cell Viability Assay in HepG2 cells - 40 hour (AID 1224870); also: nearly all actives have a fitted effect of over 50% in size
Summary of the method: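 Real-time viability: cells seeded at 600 per well together with NanoLuc and cell-permeant prosubstrate, compounds added after 5 h incubation. Luminescence tracked at 0, 8, 16, 24, 32 and 40 h of exposure.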

[6] = A CellTox Green Cytotoxicity Assay to monitor cytotoxicity in HEK293 cells - 40 hour (AID 1224871); also: nearly all actives have a fitted effect of over 45% in size; also: potency is read from the fitted curve at half-maximal effect
Summary of the method: as §1

[7] = qHTS assay to identify small molecule agonists of the hypoxia (HIF-1) signaling pathway (AID 1224846; active = well fitted activation curve with a large enough effect in the signal ratio in the repeat runs, not every such curve was filed as active; the % refers to the signal ratio)
Summary of the method: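 A low-serum medium (0.5% dialyzed FBS) holding 2,000 HRE-bla ME-180 cells per well is preincubated for 5 hrs, dosed with compounds by pintool, and kept a further 17 hrs at 37C, 5% CO2 before CCF4-AM FRET detection of beta-lactamase.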

[8] = qHTS assay to identify small molecule agonists of the estrogen related receptor (ERR) signaling pathway from Tox21 library (AID 1224849; calls by dose curve; also: nearly all actives have a fitted effect of over 15% in size); conditions: ERR reporter cell line, ONE-Glo luciferase, 18 h; at 92.4 µM (top of the series) unless noted
Summary of the method: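 Screening used an NTP-provided ERR luciferase cell line. Compounds in DMSO were added 6 h after seeding and left 18 h at 37 C before a 30 min ONE-Glo step and luminescence reading.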

[9] = qHTS assay to identify small molecule antagonists of the estrogen related receptor (ERR) signaling pathway from Tox21 library (AID 1224848); also: nearly all actives have a fitted effect of over 50% in size; also: potency is read from the fitted curve at half-maximal effect
Summary of the method: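 Reading was by luminescence 30 min after ONE-Glo addition. Before that, ERR cells at 2,000 per well had rested 6 h at 37 C/5% CO2 and then received pin-tooled compounds in DMSO for 18 h at 37 C.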

Compound: CC(C)c1ccc(C(=O)N=C(N)N)cc1S(C)(=O)=O
- Potency [1]: inactive
- Potency [2]: inactive
- Potency [3]: inactive
- Potency [4]: inactive
- Potency [5]: inactive
- Potency [6]: inactive

Compound: CC(CN(CCN(CC(C)OCCO)CC(C)OCCO)CC(C)OCCO)OCCO (configuration not stated)
- outcome [7]: inactive
- Potency [3]: 23.7 µM (active)
- Potency [4]: inactive
- Potency [5]: inactive

Compound: COc1ccc(N)c([N+](=O)[O-])c1
- outcome [7]: inactive
- Potency [1]: inactive
- Potency [2]: inactive
- Potency [3]: inactive
- Potency [4]: inactive
- Potency [5]: inactive
- Potency [6]: inactive

Compound: O=C(c1ccccc1)c1ccc(O)cc1
- outcome [7]: inactive
- activity change, positive = activation [8]: -59.8% (inactive)
- Potency [2]: inactive
- Potency [3]: inactive
- Potency [4]: inactive
- Potency [5]: inactive
- Potency [6]: inactive

Compound: O=C(O)c1cccc(Oc2ccccc2)c1
- outcome [7]: inactive
- Potency [9]: inactive
- activity change, positive = activation [8]: -1.12% (inactive)
- Potency [2]: inactive
- Potency [3]: inactive
- Potency [4]: inactive
- Potency [5]: inactive
- Potency [6]: inactive

Compound: COc1cc(S(=O)(=O)Nc2ccccc2)c(OC)cc1N
- outcome [7]: inactive
- Potency [1]: inactive
- Potency [3]: inactive
- Potency [4]: inactive
- Potency [5]: inactive
- Potency [6]: inactive

Compound: COC(=O)C1=C(C)NC(C)=C(C(=O)OC(C)(C)CN(C)CCC(c2ccccc2)c2ccccc2)C1c1cccc([N+](=O)[O-])c1 (configuration not stated)
- Potency [1]: inactive
- Potency [9]: 13.3 µM (active)
- activity change, positive = activation [8]: -45.4% [at 42.5 µM] (inactive)
- Potency [3]: inactive
- Potency [4]: inactive
- Potency [6]: inactive

Compound: O=S(=O)(Cl)c1c(Cl)cccc1Cl
- outcome [7]: inactive
- Potency [1]: inactive
- Potency [2]: inactive
- Potency [3]: inactive
- Potency [4]: inactive
- Potency [5]: inactive
- Potency [6]: inactive

Compound: CCCC(=O)OC(=O)CCC
- outcome [7]: inactive
- Potency [1]: inactive
- Potency [2]: inactive
- Potency [4]: inactive
- Potency [5]: inactive
- Potency [6]: inactive

Compound: COc1ccc2nc(S(=O)Cc3ncc(C)c(OC)c3C)[nH]c2c1 (configuration not stated)
- outcome [7]: inactive
- Potency [1]: inactive
- Potency [2]: inactive
- Potency [3]: 21.6 µM (active) and inactive
- Potency [4]: inactive
- Potency [5]: inactive
- Potency [6]: inactive and 1.7 nM (active)

Compound: O=C(/C=C/c1ccc([N+](=O)[O-])cc1)c1ccccc1
- Potency [1]: inactive
- Potency [3]: 24.6 µM (active)
- Potency [4]: inactive
- Potency [6]: 17.4 µM (active)

Compound: O=C(C(=O)c1ccco1)c1ccco1
- outcome [7]: inactive
- Potency [1]: inactive
- Potency [2]: inactive
- Potency [4]: inactive
- Potency [5]: inactive
- Potency [6]: inactive

Compound: CC(=O)OCC1=C(C(=O)O)N2C(=O)[C@@H](NC(=O)CSc3ccncc3)[C@H]2SC1
- Potency [1]: inactive
- Potency [9]: inactive
- activity change, positive = activation [8]: 0.532% [at 42.5 µM] (inactive)
- Potency [2]: inactive
- Potency [3]: inactive
- Potency [4]: inactive
- Potency [5]: inactive
- Potency [6]: inactive
